According to the supplement of paper PMC11732987, “Enantioselective OTUD7B fragment discovery through chemoproteomics screening and high-throughput optimisation” (Communications Chemistry, 2025):

Assays:
Experiment in all cases: log2 ratio of Biotin-Ahx-Ub-VS probe labelling (compound/DMSO); higher = less target engagement, active = hit call of the paper (q ≤ 0.05, log2 ratio ≤ -1)
Conditions in all cases: treatment time: 3 h
[1] = compound: CCC1N(CCc2sccc12)C(=O)CCl
Procedure, shortened: (§1)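 Compound at 50 or 200 µM, or DMSO, was applied for 3 h in triplicate to HEK293T lysate (495 µg per sample, Tris/CHAPS/IGEPAL buffer with protease inhibitors), after which Biotin-Ahx-Ub-VS was added at 0.5 µM final for 1 h. The labelled DUBs were pulled down with NeutrAvidin, digested with LysC and trypsin, and run by diaPASEF LC-MS/MS. Ratios are averaged base-two logs of compound over DMSO from median-normalised label-free quantities by unpaired t-test, counting only proteins with at least 2 unique peptides.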

[2] = compound: CN1c2ccccc2C(CS1(=O)=O)NC(=O)CCl
Procedure, shortened: as §1

[3] = compound: Cl.ClCC(=O)N1CCc2ncncc2C1
Procedure, shortened: as §1

[4] = compound: Cl.Cn1ncc2C(CCCc12)NC(=O)CCl
Procedure, shortened: as §1

[5] = compound: ClCC(=O)NC1CCOc2ccccc12
Procedure, shortened: as §1

[6] = compound: ClCC(=O)NC1CCCc2ccccc12
Procedure, shortened: (§2)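 These values are averaged ratios of compound to vehicle, tested by unpaired t-test. HEK293T lysate (495 µg per sample) was preincubated in triplicate with compound across a concentration series or vehicle for 3 h and then with Biotin-Ahx-Ub-VS at 0.5 µM final for 1 h. Deubiquitinases carrying the probe were NeutrAvidin-enriched, digested with LysC and trypsin, and measured by diaPASEF LC-MS/MS. Ratios are expressed as log2 from global-median-normalised Spectronaut label-free quantities, and only proteins with two or more unique peptides were included.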

[7] = compound: ClCC(=O)N[C@@H]1CCCc2ccccc12
Procedure, shortened: as §2

[8] = compound: ClCC(=O)N[C@H]1CCCc2ccccc12
Procedure, shortened: as §2

[9] = compound: CCC1N(CCc2cc(OC)c(Cl)cc12)C(=O)CCl
Procedure, shortened: as §1

[10] = compound: CCCC1N(CCc2cc(OC)c(OC)cc12)C(=O)CCl
Procedure, shortened: as §1

Measured: log2 ratio of Biotin-Ahx-Ub-VS probe labelling

OTUB1 (UniProt Q96FW1)
UniProt Q96FW1, sequence (Q96FW1 whole entry): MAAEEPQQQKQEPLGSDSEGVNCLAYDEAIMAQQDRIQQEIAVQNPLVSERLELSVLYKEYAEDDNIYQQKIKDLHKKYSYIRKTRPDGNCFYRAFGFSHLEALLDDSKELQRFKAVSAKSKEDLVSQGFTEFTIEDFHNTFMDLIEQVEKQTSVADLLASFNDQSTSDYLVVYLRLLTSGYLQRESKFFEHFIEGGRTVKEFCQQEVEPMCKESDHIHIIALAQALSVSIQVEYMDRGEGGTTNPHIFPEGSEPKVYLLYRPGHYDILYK
inactive: [1]; compound concentration: 50uM -0.117 | [1]; compound concentration: 200uM -0.154 | [2]; compound concentration: 50uM -0.275 | [2]; compound concentration: 200uM -0.196 | [3]; compound concentration: 50uM -0.211 | [3]; compound concentration: 200uM -0.426 | [4]; compound concentration: 50uM 0.106 | [4]; compound concentration: 200uM -0.247 | [5]; compound concentration: 50uM -0.281 | [5]; compound concentration: 200uM -0.037 | [6]; compound concentration: 0.78uM -0.196 | [6]; compound concentration: 1.56uM -0.0742 | [6]; compound concentration: 3.13uM -0.226 | [6]; compound concentration: 6.25uM -0.309 | [6]; compound concentration: 12.5uM -0.314 | [6]; compound concentration: 25uM -0.147 | [6]; compound concentration: 50uM -0.404 | [6]; compound concentration: 100uM -0.172 | [6]; compound concentration: 200uM -0.492 | [7]; compound concentration: 0.78uM 0.0648 | [7]; compound concentration: 1.56uM -0.00906 | [7]; compound concentration: 3.13uM -0.216 | [7]; compound concentration: 6.25uM -0.197 | [7]; compound concentration: 12.5uM -0.122 | [7]; compound concentration: 25uM -0.199 | [7]; compound concentration: 50uM -0.236 | [7]; compound concentration: 100uM -0.0374 | [7]; compound concentration: 200uM -0.142 | [8]; compound concentration: 0.78uM -0.244 | [8]; compound concentration: 1.56uM -0.103 | [8]; compound concentration: 3.13uM -0.28 | [8]; compound concentration: 6.25uM -0.301 | [8]; compound concentration: 12.5uM -0.188 | [8]; compound concentration: 25uM -0.119 | [8]; compound concentration: 50uM -0.16 | [8]; compound concentration: 100uM -0.00187 | [8]; compound concentration: 200uM -0.123 | [9]; compound concentration: 50uM 0.198 | [9]; compound concentration: 200uM -0.422 | [10]; compound concentration: 50uM -0.107 | [10]; compound concentration: 200uM -0.0707

BAP1 (UniProt Q92560)
UniProt Q92560, sequence (Q92560 whole entry): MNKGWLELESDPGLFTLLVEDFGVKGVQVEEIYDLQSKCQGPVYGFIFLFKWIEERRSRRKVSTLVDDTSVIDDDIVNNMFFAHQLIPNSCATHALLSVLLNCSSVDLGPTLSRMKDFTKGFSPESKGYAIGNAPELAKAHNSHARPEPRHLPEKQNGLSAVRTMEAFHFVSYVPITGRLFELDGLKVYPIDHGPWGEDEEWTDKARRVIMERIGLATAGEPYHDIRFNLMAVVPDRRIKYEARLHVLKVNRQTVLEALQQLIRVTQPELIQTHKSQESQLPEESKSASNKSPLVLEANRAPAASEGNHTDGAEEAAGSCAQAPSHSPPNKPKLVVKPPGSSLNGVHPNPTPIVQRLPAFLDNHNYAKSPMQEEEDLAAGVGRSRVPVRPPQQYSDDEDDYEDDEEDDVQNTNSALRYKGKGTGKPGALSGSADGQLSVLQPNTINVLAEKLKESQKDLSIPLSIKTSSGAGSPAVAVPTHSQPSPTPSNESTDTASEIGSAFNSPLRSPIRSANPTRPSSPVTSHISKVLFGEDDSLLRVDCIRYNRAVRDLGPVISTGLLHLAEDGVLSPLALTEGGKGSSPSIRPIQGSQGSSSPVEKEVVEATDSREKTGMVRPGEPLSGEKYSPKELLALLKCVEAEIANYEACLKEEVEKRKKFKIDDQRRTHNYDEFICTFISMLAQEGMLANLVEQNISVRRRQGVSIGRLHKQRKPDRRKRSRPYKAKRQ
active: [2]; compound concentration: 200uM -2.09 | [3]; compound concentration: 200uM -1.04 | [4]; compound concentration: 200uM -1.03 | [5]; compound concentration: 200uM -2.15 | [6]; compound concentration: 200uM -1.34 | [7]; compound concentration: 200uM -1.54 | [8]; compound concentration: 200uM -1.39
inactive: [1]; compound concentration: 50uM -0.142 | [1]; compound concentration: 200uM -0.347 | [2]; compound concentration: 50uM -0.805 | [3]; compound concentration: 50uM -0.468 | [4]; compound concentration: 50uM -0.38 | [5]; compound concentration: 50uM -0.598 | [6]; compound concentration: 0.78uM -0.121 | [6]; compound concentration: 1.56uM 0.0581 | [6]; compound concentration: 3.13uM -0.0976 | [6]; compound concentration: 6.25uM -0.0118 | [6]; compound concentration: 12.5uM -0.122 | [6]; compound concentration: 25uM -0.306 | [6]; compound concentration: 50uM -0.368 | [6]; compound concentration: 100uM -0.762 | [7]; compound concentration: 0.78uM -0.169 | [7]; compound concentration: 1.56uM -0.0659 | [7]; compound concentration: 3.13uM -0.0706 | [7]; compound concentration: 6.25uM -0.137 | [7]; compound concentration: 12.5uM -0.178 | [7]; compound concentration: 25uM -0.163 | [7]; compound concentration: 50uM -0.418 | [7]; compound concentration: 100uM -0.683 | [8]; compound concentration: 0.78uM -0.119 | [8]; compound concentration: 1.56uM -0.0453 | [8]; compound concentration: 3.13uM -0.0819 | [8]; compound concentration: 6.25uM 0.12 | [8]; compound concentration: 12.5uM -0.18 | [8]; compound concentration: 25uM -0.239 | [8]; compound concentration: 50uM -0.305 | [8]; compound concentration: 100uM -0.756 | [9]; compound concentration: 50uM -0.0732 | [9]; compound concentration: 200uM -0.717 | [10]; compound concentration: 50uM -0.385 | [10]; compound concentration: 200uM -0.766

OTUD6B (UniProt Q8N6M0)
UniProt Q8N6M0, sequence (Q8N6M0 whole entry): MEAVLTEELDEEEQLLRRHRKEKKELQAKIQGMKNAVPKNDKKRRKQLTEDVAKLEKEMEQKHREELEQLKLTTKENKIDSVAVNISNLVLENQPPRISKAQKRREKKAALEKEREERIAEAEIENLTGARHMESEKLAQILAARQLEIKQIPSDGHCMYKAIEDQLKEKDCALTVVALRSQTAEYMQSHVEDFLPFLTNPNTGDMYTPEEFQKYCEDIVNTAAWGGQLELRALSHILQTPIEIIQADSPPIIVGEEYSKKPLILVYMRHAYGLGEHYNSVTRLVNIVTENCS
inactive: [1]; compound concentration: 50uM -0.125 | [1]; compound concentration: 200uM -0.283 | [2]; compound concentration: 50uM -0.286 | [2]; compound concentration: 200uM -0.251 | [3]; compound concentration: 50uM -0.254 | [3]; compound concentration: 200uM -0.722 | [4]; compound concentration: 50uM 0.122 | [4]; compound concentration: 200uM -0.00452 | [5]; compound concentration: 50uM 0.0287 | [5]; compound concentration: 200uM -0.0666 | [6]; compound concentration: 0.78uM -0.127 | [6]; compound concentration: 1.56uM -0.0797 | [6]; compound concentration: 3.13uM -0.201 | [6]; compound concentration: 6.25uM -0.105 | [6]; compound concentration: 12.5uM -0.198 | [6]; compound concentration: 25uM -0.128 | [6]; compound concentration: 50uM -0.0883 | [6]; compound concentration: 100uM -0.038 | [6]; compound concentration: 200uM -0.209 | [7]; compound concentration: 0.78uM -0.264 | [7]; compound concentration: 1.56uM -0.2 | [7]; compound concentration: 3.13uM -0.167 | [7]; compound concentration: 6.25uM -0.186 | [7]; compound concentration: 12.5uM -0.156 | [7]; compound concentration: 25uM -0.268 | [7]; compound concentration: 50uM -0.175 | [7]; compound concentration: 100uM -0.224 | [7]; compound concentration: 200uM -0.168 | [8]; compound concentration: 0.78uM -0.139 | [8]; compound concentration: 1.56uM -0.177 | [8]; compound concentration: 3.13uM -0.0832 | [8]; compound concentration: 6.25uM -0.0276 | [8]; compound concentration: 12.5uM -0.0686 | [8]; compound concentration: 25uM -0.159 | [8]; compound concentration: 50uM 0.0307 | [8]; compound concentration: 100uM -0.0663 | [8]; compound concentration: 200uM -0.229 | [9]; compound concentration: 50uM 0.0279 | [9]; compound concentration: 200uM -0.78 | [10]; compound concentration: 50uM -0.398 | [10]; compound concentration: 200uM -0.676

USP25 (UniProt Q9UHP3)
UniProt Q9UHP3, sequence (Q9UHP3 whole entry): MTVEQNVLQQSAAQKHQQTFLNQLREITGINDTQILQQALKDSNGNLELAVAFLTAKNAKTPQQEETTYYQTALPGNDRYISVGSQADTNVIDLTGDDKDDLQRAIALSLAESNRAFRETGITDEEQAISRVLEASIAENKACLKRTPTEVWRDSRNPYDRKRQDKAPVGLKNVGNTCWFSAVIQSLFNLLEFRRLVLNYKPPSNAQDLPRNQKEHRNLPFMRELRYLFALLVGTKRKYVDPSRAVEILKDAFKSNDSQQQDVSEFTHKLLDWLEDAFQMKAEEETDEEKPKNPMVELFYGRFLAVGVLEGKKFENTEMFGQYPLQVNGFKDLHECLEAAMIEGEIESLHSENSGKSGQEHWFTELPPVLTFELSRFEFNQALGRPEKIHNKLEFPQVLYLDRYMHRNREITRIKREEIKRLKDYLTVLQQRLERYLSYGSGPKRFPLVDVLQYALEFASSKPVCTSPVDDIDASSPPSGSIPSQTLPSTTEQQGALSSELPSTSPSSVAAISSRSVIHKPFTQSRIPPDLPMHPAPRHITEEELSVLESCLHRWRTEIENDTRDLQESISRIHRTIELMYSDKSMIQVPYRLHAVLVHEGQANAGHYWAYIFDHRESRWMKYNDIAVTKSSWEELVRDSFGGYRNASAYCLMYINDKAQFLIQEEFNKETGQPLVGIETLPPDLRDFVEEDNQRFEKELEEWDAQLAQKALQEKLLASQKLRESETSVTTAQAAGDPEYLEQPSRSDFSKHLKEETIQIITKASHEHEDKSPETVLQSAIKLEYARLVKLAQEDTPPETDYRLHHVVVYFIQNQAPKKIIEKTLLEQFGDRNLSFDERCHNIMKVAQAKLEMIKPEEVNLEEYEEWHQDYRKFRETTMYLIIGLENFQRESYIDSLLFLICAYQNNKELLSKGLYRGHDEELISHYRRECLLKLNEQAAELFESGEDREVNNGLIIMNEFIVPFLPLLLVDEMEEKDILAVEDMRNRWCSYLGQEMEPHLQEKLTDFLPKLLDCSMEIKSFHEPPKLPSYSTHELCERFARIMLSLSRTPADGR
inactive: [1]; compound concentration: 50uM 0.366 | [2]; compound concentration: 50uM -0.365 | [2]; compound concentration: 200uM -0.0888 | [3]; compound concentration: 50uM -0.861 | [4]; compound concentration: 50uM 0.177 | [4]; compound concentration: 200uM -0.552 | [5]; compound concentration: 50uM 0.145 | [5]; compound concentration: 200uM -0.0181 | [6]; compound concentration: 0.78uM -0.139 | [6]; compound concentration: 1.56uM -0.159 | [6]; compound concentration: 3.13uM -0.428 | [6]; compound concentration: 6.25uM -0.379 | [6]; compound concentration: 12.5uM -0.358 | [6]; compound concentration: 25uM -0.339 | [6]; compound concentration: 50uM -0.0397 | [6]; compound concentration: 100uM -0.3 | [6]; compound concentration: 200uM -0.848 | [7]; compound concentration: 0.78uM -0.531 | [7]; compound concentration: 1.56uM -0.227 | [7]; compound concentration: 3.13uM -0.277 | [7]; compound concentration: 6.25uM -0.312 | [7]; compound concentration: 12.5uM -0.223 | [7]; compound concentration: 25uM -0.606 | [7]; compound concentration: 50uM -0.594 | [7]; compound concentration: 100uM -0.346 | [7]; compound concentration: 200uM -0.308 | [8]; compound concentration: 0.78uM -0.226 | [8]; compound concentration: 1.56uM -0.458
active: [1]; compound concentration: 200uM -1.92 | [3]; compound concentration: 200uM -2.93
